Data taken from the supplement of paper PMC11732987, “Enantioselective OTUD7B fragment discovery through chemoproteomics screening and high-throughput optimisation” (Communications Chemistry, 2025).
Unmarked numbers belong to inactive results.

Experiments:
Experiment in all cases: log2 ratio of Biotin-Ahx-Ub-VS probe labelling (fragment/DMSO); higher = less target engagement (more negative = stronger competition), active = hit call of the paper (q ≤ 0.05, log2 ratio ≤ -1)
Conditions in all cases: compound concentration: 200 uM; treatment time: 3 h
OTUD6B = biological target: T1, OTUD6B (UniProt Q8N6M0)
T1 sequence (whole entry): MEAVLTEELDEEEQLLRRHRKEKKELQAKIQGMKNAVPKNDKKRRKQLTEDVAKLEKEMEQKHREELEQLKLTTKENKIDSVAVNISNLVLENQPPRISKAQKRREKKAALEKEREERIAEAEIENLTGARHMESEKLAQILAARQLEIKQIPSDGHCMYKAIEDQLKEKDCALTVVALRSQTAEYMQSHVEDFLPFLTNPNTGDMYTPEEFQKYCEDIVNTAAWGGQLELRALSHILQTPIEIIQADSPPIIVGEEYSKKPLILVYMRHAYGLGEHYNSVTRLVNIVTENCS
Method in brief: (§1)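 Fragment (200 µM) or vehicle was incubated for 3 h with triplicate HEK293T lysate samples of 495 µg, which were then treated with Biotin-Ahx-Ub-VS at 0.5 µM final for 1 h. Labelled DUBs were enriched on NeutrAvidin, digested with LysC and trypsin, and analysed by diaPASEF LC-MS/MS. Values are average log2 fragment/vehicle ratios from an unpaired t-test on global-median-normalised Spectronaut label-free quantities, using proteins with ≥2 unique peptides.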

OTUD7B = biological target: T2, OTUD7B (UniProt Q6GQQ9)
T2 sequence (whole entry): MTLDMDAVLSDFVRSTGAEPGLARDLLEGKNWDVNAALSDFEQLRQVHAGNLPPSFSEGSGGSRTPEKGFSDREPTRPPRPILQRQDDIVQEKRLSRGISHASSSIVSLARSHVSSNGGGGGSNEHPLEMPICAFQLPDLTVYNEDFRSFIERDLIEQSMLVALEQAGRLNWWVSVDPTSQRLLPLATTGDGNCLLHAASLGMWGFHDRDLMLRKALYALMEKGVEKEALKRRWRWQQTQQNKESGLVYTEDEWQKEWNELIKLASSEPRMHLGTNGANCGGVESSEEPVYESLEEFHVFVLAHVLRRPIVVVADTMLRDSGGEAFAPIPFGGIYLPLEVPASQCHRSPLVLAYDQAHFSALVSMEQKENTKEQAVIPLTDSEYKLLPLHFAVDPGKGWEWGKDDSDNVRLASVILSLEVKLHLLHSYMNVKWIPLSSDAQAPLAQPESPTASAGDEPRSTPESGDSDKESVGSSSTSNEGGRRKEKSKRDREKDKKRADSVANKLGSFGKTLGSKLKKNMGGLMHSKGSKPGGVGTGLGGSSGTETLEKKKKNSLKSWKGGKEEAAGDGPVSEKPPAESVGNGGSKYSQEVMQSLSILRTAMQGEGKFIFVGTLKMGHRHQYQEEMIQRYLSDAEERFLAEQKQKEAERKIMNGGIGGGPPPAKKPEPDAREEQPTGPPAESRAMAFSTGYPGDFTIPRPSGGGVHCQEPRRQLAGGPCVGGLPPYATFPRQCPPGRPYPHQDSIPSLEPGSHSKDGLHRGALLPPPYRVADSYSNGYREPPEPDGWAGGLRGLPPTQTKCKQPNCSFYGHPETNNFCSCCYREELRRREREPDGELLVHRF
Method in brief: as §1

PRPF8 = PRPF8 (UniProt Q6P2Q9)
Method in brief: as §1

PSMD7 = biological target: T3, PSMD7 (UniProt P51665)
T3 sequence (whole entry): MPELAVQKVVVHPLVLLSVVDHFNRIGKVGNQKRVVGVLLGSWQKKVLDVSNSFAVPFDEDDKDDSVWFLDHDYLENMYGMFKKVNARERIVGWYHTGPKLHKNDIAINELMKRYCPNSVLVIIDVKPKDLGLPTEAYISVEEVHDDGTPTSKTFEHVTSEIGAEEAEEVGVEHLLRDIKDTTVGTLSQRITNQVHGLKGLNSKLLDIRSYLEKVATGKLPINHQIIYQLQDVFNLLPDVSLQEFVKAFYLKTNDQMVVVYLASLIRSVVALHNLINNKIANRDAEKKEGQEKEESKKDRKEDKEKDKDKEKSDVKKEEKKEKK
Method in brief: as §1

UCHL1 = UCHL1 (UniProt P09936)
Sequence of UCHL1 (P09936 whole entry, looked up): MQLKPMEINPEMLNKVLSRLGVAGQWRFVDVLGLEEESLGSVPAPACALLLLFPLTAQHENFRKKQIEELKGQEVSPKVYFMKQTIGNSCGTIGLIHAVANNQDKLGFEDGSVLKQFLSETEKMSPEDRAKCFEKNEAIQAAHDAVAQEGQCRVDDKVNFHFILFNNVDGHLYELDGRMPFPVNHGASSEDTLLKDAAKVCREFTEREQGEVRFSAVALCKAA
Method in brief: as §1

UCHL3 = biological target: T4, UCHL3 (UniProt P15374)
T4 sequence (whole entry): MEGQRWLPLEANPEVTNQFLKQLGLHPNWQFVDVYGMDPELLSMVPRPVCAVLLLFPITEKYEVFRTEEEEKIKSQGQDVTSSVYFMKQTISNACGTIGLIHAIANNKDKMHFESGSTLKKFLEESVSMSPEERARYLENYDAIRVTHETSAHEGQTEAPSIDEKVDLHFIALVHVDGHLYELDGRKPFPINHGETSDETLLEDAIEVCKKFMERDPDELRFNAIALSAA
Method in brief: as §1

UCHL5 = biological target: T5, UCHL5 (UniProt Q9Y5K5)
T5 sequence (whole entry): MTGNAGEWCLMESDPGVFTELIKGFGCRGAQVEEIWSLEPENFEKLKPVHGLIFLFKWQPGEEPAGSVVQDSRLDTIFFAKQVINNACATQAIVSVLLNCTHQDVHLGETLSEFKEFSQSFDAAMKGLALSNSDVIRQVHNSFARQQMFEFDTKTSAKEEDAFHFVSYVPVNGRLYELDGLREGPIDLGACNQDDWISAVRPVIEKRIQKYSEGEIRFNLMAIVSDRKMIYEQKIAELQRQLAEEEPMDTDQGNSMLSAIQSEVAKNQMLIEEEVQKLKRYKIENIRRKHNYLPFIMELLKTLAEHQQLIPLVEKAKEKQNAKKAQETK
Method in brief: as §1

USP10 = USP10 (UniProt Q14694)
Sequence of USP10 (Q14694 whole entry): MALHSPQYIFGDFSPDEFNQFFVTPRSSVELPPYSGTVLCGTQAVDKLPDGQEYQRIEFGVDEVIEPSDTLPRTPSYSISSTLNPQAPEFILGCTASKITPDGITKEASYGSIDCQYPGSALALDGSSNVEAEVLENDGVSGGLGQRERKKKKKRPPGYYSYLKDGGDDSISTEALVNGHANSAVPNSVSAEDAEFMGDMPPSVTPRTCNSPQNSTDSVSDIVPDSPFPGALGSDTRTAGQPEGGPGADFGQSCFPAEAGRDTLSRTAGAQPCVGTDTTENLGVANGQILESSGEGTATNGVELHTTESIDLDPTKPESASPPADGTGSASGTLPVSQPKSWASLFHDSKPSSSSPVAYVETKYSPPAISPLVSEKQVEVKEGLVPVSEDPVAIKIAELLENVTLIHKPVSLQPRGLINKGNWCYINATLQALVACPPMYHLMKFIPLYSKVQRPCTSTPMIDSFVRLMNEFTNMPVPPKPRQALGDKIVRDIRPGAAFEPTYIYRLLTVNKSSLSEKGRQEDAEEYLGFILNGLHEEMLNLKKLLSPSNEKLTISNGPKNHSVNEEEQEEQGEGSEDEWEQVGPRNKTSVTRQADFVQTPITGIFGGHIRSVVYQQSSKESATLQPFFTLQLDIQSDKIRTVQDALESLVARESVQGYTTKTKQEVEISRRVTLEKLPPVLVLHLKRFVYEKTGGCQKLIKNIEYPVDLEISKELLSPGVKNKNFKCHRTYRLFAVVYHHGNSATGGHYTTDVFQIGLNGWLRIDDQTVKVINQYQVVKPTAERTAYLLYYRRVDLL
Method in brief: as §1

USP15 = biological target: T6, USP15 (UniProt Q9Y4E8)
T6 sequence (whole entry): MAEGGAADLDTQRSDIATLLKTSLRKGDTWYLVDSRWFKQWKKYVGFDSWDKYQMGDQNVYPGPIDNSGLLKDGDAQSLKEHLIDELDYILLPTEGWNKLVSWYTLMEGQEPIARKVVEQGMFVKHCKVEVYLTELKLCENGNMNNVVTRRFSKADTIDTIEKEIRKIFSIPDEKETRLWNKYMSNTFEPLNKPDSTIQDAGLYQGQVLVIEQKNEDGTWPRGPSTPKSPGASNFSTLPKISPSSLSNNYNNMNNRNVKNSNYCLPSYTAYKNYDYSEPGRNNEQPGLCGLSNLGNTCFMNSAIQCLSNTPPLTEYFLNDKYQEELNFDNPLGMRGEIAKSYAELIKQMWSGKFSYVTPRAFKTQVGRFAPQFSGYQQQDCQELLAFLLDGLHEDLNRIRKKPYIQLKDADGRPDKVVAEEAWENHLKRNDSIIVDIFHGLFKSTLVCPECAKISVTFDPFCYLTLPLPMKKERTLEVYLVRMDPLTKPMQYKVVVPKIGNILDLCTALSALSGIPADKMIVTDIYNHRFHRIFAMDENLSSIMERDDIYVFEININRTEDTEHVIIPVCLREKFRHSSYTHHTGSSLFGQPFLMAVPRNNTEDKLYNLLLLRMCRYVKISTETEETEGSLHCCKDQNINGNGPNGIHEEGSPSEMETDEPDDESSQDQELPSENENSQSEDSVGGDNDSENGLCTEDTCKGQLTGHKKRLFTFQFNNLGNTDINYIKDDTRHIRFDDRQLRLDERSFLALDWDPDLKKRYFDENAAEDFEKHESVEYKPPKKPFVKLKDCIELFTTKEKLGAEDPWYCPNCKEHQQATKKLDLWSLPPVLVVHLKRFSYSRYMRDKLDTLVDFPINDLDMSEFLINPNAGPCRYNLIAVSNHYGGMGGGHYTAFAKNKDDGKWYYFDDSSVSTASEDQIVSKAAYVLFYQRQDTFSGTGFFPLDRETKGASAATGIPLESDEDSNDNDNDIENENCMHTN
Method in brief: as §1

USP16 = USP16 (UniProt Q9Y5T5)
Sequence of USP16 (Q9Y5T5 whole entry, looked up): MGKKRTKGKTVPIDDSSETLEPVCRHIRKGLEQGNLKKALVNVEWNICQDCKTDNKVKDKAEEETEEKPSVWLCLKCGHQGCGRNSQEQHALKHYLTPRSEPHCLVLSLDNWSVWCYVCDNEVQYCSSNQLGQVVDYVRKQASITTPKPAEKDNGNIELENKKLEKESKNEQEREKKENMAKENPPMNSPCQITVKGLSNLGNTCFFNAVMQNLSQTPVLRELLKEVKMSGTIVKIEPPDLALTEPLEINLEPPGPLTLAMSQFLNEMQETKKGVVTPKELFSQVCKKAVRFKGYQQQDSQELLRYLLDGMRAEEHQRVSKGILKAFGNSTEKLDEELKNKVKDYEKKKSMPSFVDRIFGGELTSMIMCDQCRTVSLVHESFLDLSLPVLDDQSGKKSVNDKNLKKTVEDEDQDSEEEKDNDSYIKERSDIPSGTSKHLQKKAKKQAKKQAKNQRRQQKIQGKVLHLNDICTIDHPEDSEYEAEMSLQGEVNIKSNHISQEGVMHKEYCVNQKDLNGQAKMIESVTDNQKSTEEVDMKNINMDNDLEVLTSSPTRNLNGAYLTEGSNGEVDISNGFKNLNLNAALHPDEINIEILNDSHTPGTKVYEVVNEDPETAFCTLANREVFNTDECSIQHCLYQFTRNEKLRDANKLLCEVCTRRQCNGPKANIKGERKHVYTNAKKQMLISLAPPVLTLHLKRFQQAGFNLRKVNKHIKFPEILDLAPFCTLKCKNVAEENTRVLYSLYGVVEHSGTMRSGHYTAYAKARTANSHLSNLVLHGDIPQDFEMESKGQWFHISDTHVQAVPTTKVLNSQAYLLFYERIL
Method in brief: as §1

Compound: Cl.Cn1ncc2c1CCCC2NC(=O)CCl (stereo not given)
- log2 ratio of Biotin-Ahx-Ub-VS probe labelling (OTUD6B): -0.272
- log2 ratio of Biotin-Ahx-Ub-VS probe labelling (OTUD7B): -2.04 (active)
- log2 ratio of Biotin-Ahx-Ub-VS probe labelling (PRPF8): 0.261
- log2 ratio of Biotin-Ahx-Ub-VS probe labelling (PSMD7): 0.0323
- log2 ratio of Biotin-Ahx-Ub-VS probe labelling (UCHL1): -1.71 (active)
- log2 ratio of Biotin-Ahx-Ub-VS probe labelling (UCHL3): 0.241
- log2 ratio of Biotin-Ahx-Ub-VS probe labelling (UCHL5): -0.145
- log2 ratio of Biotin-Ahx-Ub-VS probe labelling (USP10): -0.078
- log2 ratio of Biotin-Ahx-Ub-VS probe labelling (USP15): -0.335
- log2 ratio of Biotin-Ahx-Ub-VS probe labelling (USP16): -0.096
